Experimental data from ChEMBL document CHEMBL3988442, “University of Dundee, Small-Polar-MMV Screening Library” (2021).
The whole screen tested about 48,000 compounds, of which about 13,000 (27%) showed an effect of 50% or more. This is one part of the list.

Each compound was assayed on Wolbachia pipientis (assay: Anti-Wolbachia Cell-Based Screen). Conditions: 5 µM.
Format: functional
Design: scale not given: in the data most compounds retested in dose-response had high values

Q: How did the “Percent Effect” value turn out when CC(=O)c1cccc(NC(=O)CN2CCCCC2C2OCCO2)c1 (configuration not stated) was run?
A: Its value is 12.92%.

Q: CCOC(=O)CSc1nnc(C(N)CC(C)C)o1.Cl (configuration not stated) was tested. Which “Percent Effect” value did it give?
A: Its value is 98.1%.

Q: c1ccc(-c2nc(CN3CCOC(Cn4cccn4)C3)co2)cc1 (configuration not stated) was tested. Which “Percent Effect” value did it give?
A: Its value is 93.62%.

Q: How did the “Percent Effect” value turn out when CN1CCN(C)C2(CCN(Cc3ccsc3)CC2)C1=O.O=C(O)C(F)(F)F was run?
A: The value was 105.2%.

Q: Which “Percent Effect” value does the source give for Cc1cccc(NC(=O)c2cccc(OCc3nnnn3C)c2)n1 here?
A: The value was 73.29%.

Q: c1cc(CN2C[C@@H]3OCCN(CC4CCCO4)[C@@H]3C2)co1 (some centres not stated) was tested. Which “Percent Effect” value did it give?
A: Its value is -2.91%.

Q: With Cc1ccc2cc(C3(O)CCN(C(=O)CN4CCCC4)CC3)ccc2n1 as the compound, how does the “Percent Effect” value read?
A: Its value is -0.9065%.

Q: COc1ccccc1-c1cc(NC(=O)CC2CCS(=O)(=O)C2)[nH]n1 (configuration not stated) was tested. Which “Percent Effect” value did it give?
A: Its value is 2.425%.

Q: Which “Percent Effect” value does the source give for CCC(=O)N1CCC2(COCc3c(C)nc(N(C)C)nc32)C1 (configuration not stated) here?
A: The value was 5.169%.

Q: Which “Percent Effect” value does the source give for Cc1cnn(CC2CCCCN2Cc2noc(C3CC3)n2)c1 (configuration not stated) here?
A: The value was 11.5%.

Q: CNC(=O)c1sccc1S(=O)(=O)Nc1ccc(C)cc1 was tested. Which “Percent Effect” value did it give?
A: The value was 10.06%.

Q: How did the “Percent Effect” value turn out when CN(C)Cc1cnc(C2CCN(C(=O)c3cccc(F)c3)C2)[nH]1 (configuration not stated) was run?
A: The value was 98.09%.

Q: With N#Cc1ncn(CC(=O)N2CCCC2c2cccs2)n1 (configuration not stated) as the compound, how does the “Percent Effect” value read?
A: The value was -17.52%.

Q: With O=C(NCc1cccnc1)N1CCn2c(Cn3cccn3)cnc2C1 as the compound, how does the “Percent Effect” value read?
A: The value was 2.46%.

Q: How did the “Percent Effect” value turn out when O=C1NCCCC[C@@H]1NC(=O)C1(N2CCCCC2)Cc2ccccc2C1 was run?
A: The value was 94.83%.

Q: How did the “Percent Effect” value turn out when CNC(=O)C(NC(=O)c1c(C)noc1C)c1ccc(F)c(F)c1 (configuration not stated) was run?
A: The value was 1.933%.

Q: With Cn1ccnc1C(=O)N1CCCC1c1ccc(C(=O)N2CCOCC2)s1 (configuration not stated) as the compound, how does the “Percent Effect” value read?
A: Its value is -4.877%.

Q: With Cc1[nH]c2ccccc2c1-c1ccnc(N[C@H](CO)CC(C)C)n1 as the compound, how does the “Percent Effect” value read?
A: The value was 64.61%.

Q: N#Cc1ncn(CCC(=O)Nc2ccc(F)c(F)c2)n1 was tested. Which “Percent Effect” value did it give?
A: Its value is 100.3%.

Q: With COCC1CN(Cc2ccc(C)o2)Cc2cnn(CC3CCOCC3)c21.O=C(O)C(F)(F)F.O=C(O)C(F)(F)F (configuration not stated) as the compound, how does the “Percent Effect” value read?
A: Its value is 3.505%.

Q: For CCNc1ncc(C(=O)N(C)CCc2nc3cc(Cl)ccc3[nH]2)cn1, which “Percent Effect” value is on record?
A: Its value is -2.741%.

Q: C[C@@H]1CN(C2(C(=O)N3CCCCCC3)Cc3ccccc3C2)C[C@H](C)O1 was tested. Which “Percent Effect” value did it give?
A: The value was 10.21%.

Q: With CCN(CC)C(=O)c1ccc(Cl)c(NC(=O)c2cc[nH]n2)c1 as the compound, how does the “Percent Effect” value read?
A: Its value is 48.61%.

Q: With CCC(C)(CC(=O)OC)NCc1cc(C)on1 (configuration not stated) as the compound, how does the “Percent Effect” value read?
A: Its value is -8.886%.

Q: Which “Percent Effect” value does the source give for Cc1ccc(NC2CCN(C(=O)CCCn3ccnc3C)CC2)nn1 here?
A: The value was 100.9%.

Q: How did the “Percent Effect” value turn out when CCC(NC(=O)c1cc(CC(C)C)nn1C)c1cccc(C)n1 (configuration not stated) was run?
A: The value was -23.09%.

Q: With CCn1c(CN2CCCC2)nnc1C1CCN(Cc2cc(C)no2)CC1 as the compound, how does the “Percent Effect” value read?
A: The value was -0.1861%.

Q: Which “Percent Effect” value does the source give for CCCS(=O)(=O)NCC(C)c1ccc(F)c(F)c1 (configuration not stated) here?
A: Its value is -6.211%.

Q: For CCNc1cc2c(nn1)CCN(C(=O)Cc1c(C)nn(C)c1C)C2, which “Percent Effect” value is on record?
A: Its value is 126.1%.

Q: How did the “Percent Effect” value turn out when CN(Cc1nnc2n1CCC2)C(=O)NCCc1ccc2c(c1)OCO2 was run?
A: The value was 2.683%.

Q: How did the “Percent Effect” value turn out when Cn1ccc(C(=O)N2CCCN(CCCc3ccccc3)CC2)cc1=O was run?
A: Its value is 5.22%.

Q: CS(=O)(=O)N[C@@H]1CN(Cc2ccoc2)C[C@@H]2CCCO[C@@H]21 was tested. Which “Percent Effect” value did it give?
A: Its value is -8.721%.

Q: How did the “Percent Effect” value turn out when CCC(=O)N1CCC2(CC1)CN(C(C)=O)c1ccc(C)cc12 was run?
A: The value was 1.312%.

Q: With CN1CCC(NC(=O)Nc2ccc(Br)c(F)c2)C1=O (configuration not stated) as the compound, how does the “Percent Effect” value read?
A: The value was 3.385%.

Q: With CC(C(=O)NS(=O)(=O)Cc1cc(-c2ccccc2)no1)C1CC1 (configuration not stated) as the compound, how does the “Percent Effect” value read?
A: Its value is -15.76%.

Q: CCNc1ncc(C(=O)NC2COC3(CCCC3)C2)cn1 (configuration not stated) was tested. Which “Percent Effect” value did it give?
A: The value was -5.692%.

Q: For Cc1cnn(C2CCCN(C(=O)c3ccc(N4CCCC4)nc3)C2)c1 (configuration not stated), which “Percent Effect” value is on record?
A: The value was 85.57%.

Q: How did the “Percent Effect” value turn out when O[C@@H]1C[C@@H](c2nc(Cc3ccccc3)no2)N(CC2CC2)C1 was run?
A: The value was 3.423%.

Q: Which “Percent Effect” value does the source give for O=C(O)C(F)(F)F.O=C(O)C(F)(F)F.O=C1NC2(CCN(Cc3nccs3)CC2)CC1c1ccncc1 (configuration not stated) here?
A: The value was -14.31%.

Q: COc1ccc(C(=O)N2CCC(Oc3ccccc3)(C(=O)O)CC2)o1 was tested. Which “Percent Effect” value did it give?
A: The value was -6.202%.

Q: With Cn1c(CCNC(=O)CC[C@@H]2CCCN3CCCC[C@H]23)n[nH]c1=O as the compound, how does the “Percent Effect” value read?
A: The value was -0.3828%.

Q: How did the “Percent Effect” value turn out when COCCC(=O)NCc1cccnc1-n1cnc2ccccc21 was run?
A: Its value is -10.59%.

Q: With COc1ccc(C(=O)N(c2ccc(OC)c(F)c2)C(C)C)cn1 as the compound, how does the “Percent Effect” value read?
A: Its value is 3.547%.

Q: Which “Percent Effect” value does the source give for N#CCCNC(=O)CSc1ccc(F)cc1F here?
A: The value was -9.893%.

Q: Which “Percent Effect” value does the source give for Cc1cc(C)nc(N2CCC(C(=O)Nc3ccc(C(C)C)cc3)CC2)n1 here?
A: Its value is 135.6%.

Q: Cc1nc(N2CCCC2C(=O)NC(C)(C)CO)nc2ccccc12 (configuration not stated) was tested. Which “Percent Effect” value did it give?
A: Its value is -14.27%.

Q: How did the “Percent Effect” value turn out when CN1CC2(CCN(C(=O)Cc3ccccn3)CC2)OCC1=O.O=C(O)C(F)(F)F was run?
A: The value was 23.75%.

Q: Which “Percent Effect” value does the source give for CNc1cc(C)nc(N2C[C@H](NC(=O)C3CCOCC3)[C@@H](C3CC3)C2)n1 here?
A: The value was -20.28%.

Q: For CCc1cn[nH]c1C1CCN(C(=O)c2cc(C(C)=O)c(C)[nH]c2=O)CC1, which “Percent Effect” value is on record?
A: The value was 3.575%.

Q: With COc1ccc(C2CCCCCN2Cc2nnc(C)o2)cc1 (configuration not stated) as the compound, how does the “Percent Effect” value read?
A: The value was -42.58%.

Q: With CCC(=O)N1CCCCC1c1nc(CN(C)C(C)=O)cc(N(C)C)n1 (configuration not stated) as the compound, how does the “Percent Effect” value read?
A: Its value is 86.02%.

Q: Which “Percent Effect” value does the source give for CCN(CC)CCn1cnc(-c2ccccc2)c1-c1cnn(CC)c1 here?
A: The value was 8.592%.
